From PubChem BioAssay (NCI) come the findings set out here.

Holding throughout (test): NCI-60 one-dose screen, 48 h (100 = growth as untreated, 0 = no growth, -100 = all killed)
Conditions in all cases: 10 µM unless noted

The test system of assay [1] is DU-145 prostate.
Assay [2] concerns K-562 leukemia.
For assay [3], the system named is MALME-3M melanoma.
For assay [4], the system named is MDA-MB-231 breast.
The test system of assay [5] is RXF 393 renal.
The subject of assay [6] is SF-268 CNS.
The subject of assay [7] is SF-295 CNS.
Assay [8] has as its system SF-539 CNS.
Assay [9] relates to UACC-257 melanoma.
In assay [10] the test system is M14 melanoma.

Compounds without any hit were thinned out: in the full panel of roughly 83,000, 20% have a hit.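 Treatment: one concentration, 48 hours, 96-well format. Scoring: percent growth, with anything below 10 considered active.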 A number with no mark means an inactive call. Activity calls are given as the source filed them.

Take `CC1=CC(C)(C)Nc2ccc(Cc3ccc4c(c3)C(C)=CC(C)(C)N4)cc21`: the growth was 98.1% in assay [1]; 114% in assay [2]; 87.2% in assay [3]; 86.1% in [4]; 79.6% in assay [5]; 103% in [6]. Moreover, the growth is 139% in assay [7], 96.6% in assay [8], 93.7% in [9] and 96.1% in [10].

With `O=C(N/N=C/c1c[nH]c2ccccc12)c1cc(-c2ccccc2)on1`, the growth in assay [1] is 100%; in assay [2], 55.4%; in [3] it was 94.8%; in assay [4], 89.4%; in assay [5], 97.8%; in assay [6], 85.9%. The growth was 98.2% in assay [7], 84.6% in assay [8], 102% in assay [9] and 88.6% in assay [10].

On to `CCCOc1ccc2nc(NC(=O)OC)[nH]c2c1`, for which the growth in [1] was 0.47% (active); in assay [2], 16.1%; in [3], 38%; in assay [4], -1.41% (active); in assay [5], 18.2%; in [6], 26.2%. The growth was -5.89% (active) in assay [7], 7.37% (active) in assay [8], 47.3% in assay [9] and 2.83% (active) in [10].

Consider `N#CN1CCC[C@H]1C(=O)N1CCc2c(-c3[nH]nc4ncccc34)cccc21`, for which the growth is 0.94% (active) in assay [1]; 4.49% (active) in assay [2]; 24% in assay [3]; 3% (active) in assay [4]; -19.7% (active) in [5]; 7.17% (active) in [6]. Also, the growth is -14.3% (active) in assay [7], -36.9% (active) in assay [8], 16.5% in assay [9] and -23.4% (active) in assay [10].

Regarding `c1ccc(-c2c(-c3ccccc3)[n+](Cc3ccc4ccccc4c3)c(-c3ccc(-c4nc5ccccc5s4)cc3)n2Cc2ccc3ccccc3c2)cc1`, the growth in assay [1] was -95.4% (active); in assay [2] it was -25.2% (active); in [3], -78% (active); in [4], -84.3% (active); in [5], -95.6% (active); in [6], -76.9% (active). The growth in assay [7] is -99.6% (active); in [8], -88.9% (active); in assay [9], -87.5% (active); in assay [10] it was -80.4% (active).

On to `O=C1CC(=NCC(=O)n2c(-c3ccccc3)nc3ccccc32)NN1`, for which the growth in assay [1] is 115%; in [2] it was 111%; in [3], 111%; in assay [4] it was 90.1%; in assay [5], 110%; in assay [6], 102%. In addition, the growth in assay [7] was 101%; in assay [8], 99.4%; in [9], 120%; in assay [10] it was 104%.

Consider `O=C1c2cc3c(cc2-c2c1c1ccc(Cl)cc1c(=O)n2CCCN1CCOCC1)OCO3`, for which the growth in [1] was 26.9%; in assay [2], 44.5%; in assay [3], 85.2%; in [4], 111%; in assay [5], 92.7%; in [6], 43.6%. For the same compound, the growth is 27.9% in [7], 22.7% in assay [8], 91.8% in [9] and 25.3% in [10].

For `Cn1c(NCCc2ccc(O)c(O)c2)nc2c1c(=O)n(Cc1ccc(Cl)c(Cl)c1)c(=O)n2C`, the growth is 74.5% in assay [1]; 79.6% in assay [2]; 75.7% in assay [3]; 69.5% in [4]; 72% in assay [5]; 64.8% in assay [6]. Also, the growth in [7] was 97.3%; in [8], 75.6%; in assay [9], 84.6%; in [10] it was 85.6%.

With `COc1cccc(-c2nc3sccn3c2-c2ccnc(NCCCNS(=O)(=O)c3c(Cl)cccc3Cl)c2)c1`, the growth in assay [1] is 66.1%; in [2], 30.9%; in assay [3], 73.2%; in assay [4], 87.8%; in assay [5] it was 74.7%; in assay [6], 68.4%. Also, the growth in [7] is 50.9%; in assay [8], 95%; in [9], 95.2%; in assay [10], 60.5%.

For `COc1ccc(-c2nc3ccc(-c4nc5ccc(N6CCN(c7ccccc7)CC6)cc5[nH]4)cc3[nH]2)cc1OC`, the growth is -42.4% (active) in [1]; -31.7% (active) in [2]; -63.8% (active) in assay [3]; -22% (active) in assay [4]; -37.1% (active) in assay [5]; 11.4% in assay [6]. Besides, the growth in [7] is 22.1%; in [8] it was 17.5%; in assay [9], -19.8% (active); in assay [10] it was 1.2% (active).

Consider `c1ccc(CCNc2ncnc3[nH]ncc23)cc1`, for which the growth in assay [1] was 109%; in assay [2], 94.6%; in [3] it was 114%; in assay [4], 93.2%; in assay [5], 93.2%; in assay [6], 109%. The growth in assay [7] was 102%; in [8], 116%; in [9], 96.5%; in assay [10], 104%.
